Pf Dd2 growth: qHTS Primary assay for Inhibitors of Plasmodium falciparum Dd2 growth in vitro. P. falciparum Dd2 growth, SYBR Green, 72 h. Potency, µM (series often up to 28.9 µM), for inactives: top-dose activity, negative = inhibition, usual class: inhibitors. hit rate 4.3% among 120,000. AID 1347417, 2020; active = well fitted inhibition curve with a large enough effect;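 note: plate controls were DMSO vehicle for no effect and reference drug for full effect; nearly all actives have a fitted effect of over 65% in size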
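Readout: SYBR Green fluorescence, 485 nm excitation, 535 nm emission, after ~16 h lysis at 37C. Before that, Dd2-infected red cells (2.5% hematocrit) grew 72 h with compound, 29 uM top final concentration.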
Starred values were filed as active, the others as inactive; i = inactive; [ ] = dose if it differs, or a comment. Only a selection was taken, and hits are over-represented in it overall. Potency is the fitted concentration of half-maximal effect.

SMILES	Pf Dd2 growth
O=C1NCCCCCCN(C(=O)c2ccccn2)[C@H]2CCC[C@@H]12	8%
Cc1ccc(-c2ccccc2CN)c(C)c1	5µM*
COc1ccc(N2CCN(C(=O)c3cc4c(=O)n(Cc5ccccc5)ccc4nc3C)CC2)cc1	-16%
CC(C)(C)NC(=O)NCc1cc2n(n1)CCCN(C(=O)C1CCC1)C2	5%
COCCC1(C(=O)O)CCCN(C(=O)c2cc(F)ccc2OC)C1 (stereo unspecified)	-3%
COc1cccc(CC(=O)N2CCCN(c3cc(-c4ccccc4)[nH]n3)CC2)c1	i
CCn1cc(CN2CCN(C(=O)c3ccc4[nH]ccc4c3)CC2)ccc1=O	16%
Cc1nc2c(c(-c3ccc(O)cc3)n1)CN(Cc1ccc(F)cc1)CC2	-6%
O=C(NCCC1=CCCCC1)c1ccc2c(c1)N(Cc1ccccc1F)C(=O)c1ccccc1S2=O (stereo unspecified)	13µM*
COc1ccc(Br)c(C(=O)N[C@@H]2C=C(C(=O)N[C@H](CC(C)C)C(N)=O)C[C@@H](O)[C@@H]2O)c1	-16%
Cc1ccccc1Cn1cc(-c2ccncc2)cc1C(=O)O	i
CNC(=O)c1cn2c(n1)CN([S+](=O)([O-])c1cccc(C(F)(F)F)c1)CC2	-21%
CCOCc1nc(C2CCCN(C(=O)c3ccoc3)C2)no1 (stereo unspecified)	18%
Cc1cc(S(=O)(=O)NCC(c2ccc(N(C)C)cc2)N2CCOCC2)ccc1F (stereo unspecified)	-27%
Cc1cccc(CN2CCCC(COc3ccccc3C(=O)N3CCOCC3)C2)c1 (stereo unspecified)	0%
O=C(Nc1cc(F)cc(F)c1)N1CCC(CCNC(=O)C2(c3ccccc3)CC2)CC1	-21%
CN(CC1CCOCC1)C(=O)c1ccc(C(F)(F)F)cc1	2%
CCN1CCN(Cc2c(O)ccc3c(=O)c(Oc4ccccc4Cl)c(C(F)(F)F)oc23)CC1	0.25µM*
O=C1c2[nH]nc(-c3ccccc3O)c2C(c2ccccc2F)N1Cc1cccnc1 (stereo unspecified)	10%
COc1ccc(-c2ccc3nnc(CNC(=O)c4ccco4)n3n2)cc1	i
O=c1c2c(CO)c(-c3ccc(F)cc3)nn2ccn1CCc1ccccc1	i
CCOC(=O)C1(Cc2cccc(OC)c2)CCNCC1	5µM*
N#Cc1cccc(CN2Cc3[nH]cnc3C[C@H]2c2nc(-c3cccc([N+](=O)[O-])c3)no2)c1	13µM*
O=C(c1cc(F)ccc1F)N1CCCC(n2cc(-c3nc(-c4ccccc4)no3)nn2)C1 (stereo unspecified)	46%
COc1ccc(-n2nc(C(=O)N(C)c3cccc(C(F)(F)F)c3)c3c4ccccc4n(C)c3c2=O)cc1	8%
SMILES	Pf Dd2 growth
COCCOc1cc(C)c2c(c1C)C[C@H](C(C)C(=O)N1CCC(O)CC1)CC2 (stereo partly specified)	-5%[44.1 µM]
COCC[C@]1(O)CCN(C(=O)c2ccc(C#N)nc2)C[C@H]1C	-2%
COC(=O)c1ccccc1NC(=O)CSc1nc(-c2ccccc2)cc(C(F)(F)F)n1	2.8µM*
COc1ccc(C(=O)N2CCOCC3(C2)CN(c2nccs2)C3)cc1OC	i
CCc1ccccc1S(=O)(=O)N1CCCC(Cn2c(C3CC3)nc3cccnc32)C1 (stereo unspecified)	i
O=C(Cn1ccn2nc3c(c2c1=O)CCCC3)NCc1ccccc1	16%
Cc1ccc(NC(=O)c2nc(S(C)(=O)=O)ncc2N(Cc2ccco2)Cc2cccs2)c(C)c1	-8%
Cc1cc(C)c(S(=O)(=O)NCCn2c(C)cnc2C2CCC2)cc1C	3.5µM*
COc1ccc(C(=O)N2CCCCCCNC(=O)[C@@H]3CCCC[C@@H]32)c(OC)n1	-13%
O=C(NCCC1CCN(C(=O)Nc2ccc(F)cc2F)CC1)c1ccccc1	-2%
Cc1ccc(C2Cn3nnc(-c4nc(C5CCCCC5)no4)c3CO2)c(C)c1 (stereo unspecified)	i
COc1ccc2ccc(OCc3nc(C(=O)N4CC(N5CCCCC5)C4)co3)cc2c1	8.9µM*
COc1ccc(Cl)cc1-c1ccc2c(c1)C(=O)N1CCN(C(=O)C3CCCCC3)C[C@@H]1C(=O)N2	i
Cc1ccc(NC(=O)N2C[C@@H](F)C[C@H]2C(=O)N2CCc3ccccc3C2)cc1F	i
Cn1cnc(S(=O)(=O)N2CCCC(Cn3c(C4CC4)nc4cccnc43)C2)c1 (stereo unspecified)	8%
CC1(C)[C@H](Cc2cc(CN3CCOCC3)on2)C[C@@H]1N	-17%[44.1 µM]
Cn1cc(-c2cc(=O)c3ccnc(Nc4ccc5[nH]ccc5c4)c3o2)cn1	7.1µM*
COc1cc(NC(=O)O[C@@H]2CC[C@]3(C)C(CC[C@@H](O)[C@H]3CC(=O)N3CCCC3)[C@]2(C)CO)cc(OC)c1OC (stereo partly specified)	i
COc1ccc(-c2cc(N3CCCC(NC(=O)c4cccc(C(F)(F)F)c4)C3)n[nH]2)cc1 (stereo unspecified)	1.3µM*
COc1ccccc1NC(=O)c1c(NC(=O)c2ccccc2Cl)sc2c1CCC2	-14%
CCOC(=O)C1CCN(c2c(C(=O)c3ccc(OC)cc3)cnc3ccccc23)CC1	8.9µM*
CC(=O)c1cc(CN2C[C@H]3CC[C@@H]2CN(S(=O)(=O)N(C)C)C3)n(C)c1	-12%
O=C(Nc1ccccc1F)N1CC2CCC(C1)N2Cc1ccc(-c2ccsc2)cc1	-4%
O=C(NC1CC1)c1ccccc1OCC1CCCN(Cc2cn[nH]c2-c2ccc(F)cc2)C1 (stereo unspecified)	-8%
CCOc1ccc(CCNC(=O)c2ccc3c(c2)N(Cc2ccccc2)C(=O)c2ccccc2S3=O)cc1OCC (stereo unspecified)	i
SMILES	Pf Dd2 growth
Cc1cc(C(=O)N2CCC(c3nnc(Cn4ccnc4)n3C)CC2)cs1	0%
CCC1(C(=O)NCc2cccc(C(F)(F)F)c2)CCCCC(=O)N1 (stereo unspecified)	2%
COc1ccc(C(=O)NC2CCN(C(=O)N3CC4CC(C3)[C@H]3CCCC(=O)N3C4)CC2)cc1 (stereo partly specified)	-4%
CCN1C(=O)CCc2cc(NC(=O)c3ccc(OC)cc3C)ccc21	i
Cc1ccc(F)cc1S(=O)(=O)N1CCC(n2cnnc2C(C)C)CC1	i
c1ccc(Cc2nnc([C@H]3CCN(CC4CCCCC4)C3)o2)cc1	i
O=C(Cn1cc(SCc2ccccc2F)c2ccccc21)N1CCCCC1	-18%
CN1CCC(N[C@@H]2CO[C@H](CNC(=O)CC(C)(C)C)[C@H]2O)CC1	30%[44.1 µM]
COCCNS(=O)(=O)c1cc(C(=O)O)cc(-c2cccc3cccnc23)c1	-2%
Cc1ccc(C(=O)CSc2nc3cc(C(=O)NC4CCCC4)ccc3c(=O)n2CC2CCCO2)c(C)c1 (stereo unspecified)	-3%
CC(C)(C)CC(=O)Nc1nc2c(s1)C[C@@H]1[C@](C)(CO)[C@H](O)CC[C@@]1(C)[C@@H]2CC(=O)O	-21%[44.1 µM]
CCOC(=O)N1CCC(NC(=O)c2cnn(-c3ccc(F)cc3F)c2C2CCN(C(=O)OC(C)(C)C)CC2)CC1	3.5µM*
CC(C)c1noc(-c2cccn3c(CNC(=O)Cc4ccccc4Cl)nnc23)n1	i
CC(C)CNC(=O)C1COC2(CCN(C(=O)c3ccc(F)cc3)CC2)N1C(=O)c1ccccc1 (stereo unspecified)	-23%
CCOc1cccc(CC(=O)NCc2ccc3c(c2)CCN3C(C)=O)c1OCC	66%
CC(=O)N1CC2(CCCN2C2COC2)Cc2ccccc21 (stereo unspecified)	3%[44.1 µM]
CS(=O)(=O)Nc1ccc(C2(C(=O)NCc3cccc(Cl)c3)CCCCC2)cc1	-13%
O=C(CSc1ccncc1)N1CCN2C(=O)N(Cc3ccccc3)C(=O)[C@H]2C1	i
COC(=O)[C@H](Cc1ccc(OC)cc1)NC(=O)[C@H]1CN(C(=O)c2cccnc2)CCN1C(C)=O	i
CCc1nn(-c2ccc(F)cc2)c(Oc2ccccc2)c1CCC(=O)N1CCCC1	i
CS(=O)(=O)N1CCCC(C(=O)Nc2ccc(F)cc2F)CCNC(=O)CC1 (stereo unspecified)	8%
O=C(NC1CC1)c1cc(C2CC2)nc2onc(C3CCNCC3)c12	6%

Assay outcomes (PubChem)
